Screening results deposited in PubChem by National Center for Advancing Translational Sciences (NCATS).
A selection: hits, their analogues and other compounds. The true share with any hit is near 9.3%.
Vaccinia mCherry: qHTS for Stage-Specific Inhibitors of Vaccinia Orthopoxvirus: mCherry Reporter Primary qHTS | Vaccinia virus mCherry reporter infection, fluorescence | Potency, µM (top dose mostly 36.5 µM), actives largely listed as inhibitors | 310,000 tested, 0.63% active; calls by dose curve; tested in A549 cells; further: nearly all actives have a fitted effect of over 35% in size
FMDV antiviral: High Throughput Screening for Foot and Mouth Disease Virus Antivirals | AID 1159524, 2015 | Potency, µM (titrated, usually from 57.9 µM), usual class: inhibitors | FMDV antiviral cell-based qHTS | 410,000 tested, 1.2% active; calls by dose curve; tested in HEK293T cells; further: read-out not given here; nearly all actives have a fitted effect of over 45% in size
HCMV inh: qHTS Assay for inhibitors of the human cytomegalovirus (HCMV). HFF cells, HCMV-luciferase reporter, 72 h; active compounds read low. activity change, negative = inhibition, % at 57.5 µM. 410,000 tested, 4.5% active; in the data active means activity change below about -60%; inconclusive means no clear call, values can overlap the other calls; inactive means above about -39%
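HFF cells seeded 16 h at 37C, treated with compounds, infected with luciferase-reporter HCMV at MOI 1 PFU/cell; luciferase read at 72 h post infection, normalized to buffer-only and Salinomycin controls.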
Sm TGR inh: qHTS Assay for the Inhibitors of Schistosoma Mansoni Peroxiredoxins. Schistosoma mansoni thioredoxin glutathione reductase (TGR), Q962Y6. purified TGR, DTNB reduction, TNB absorbance 405 nm. Potency, µM (series often up to 114 µM), actives largely listed as inhibitors. 360,000 tested, 3% active; further: nearly all actives have a fitted effect of over 60% in size
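First, TGR (20 nM dispensed) and NADPH were mixed with compound. Second, a 15 min room-temperature incubation followed. Third, further NADPH and then DTNB were added to start the reaction. Finally, TNB absorbance was monitored kinetically.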
HCV inhibitor: qHTS Assay for Inhibitors of Hepatitis C Virus (HCV); Potency, µM (highest dose often 41.8 µM), usual class: inhibitors; Huh7.5.1 HCVcc-Cre infection, luciferase reporter, 44 h; 340,000 tested, 3.4% active
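Reporter virus HCVcc-Cre (~0.5 moi) infects cells exposed to compound; seeding density 1,000 cells/well with 4 h settling beforehand. Luminescence, 15 sec read, taken 44 h post-infection following a 15 min RT substrate incubation.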
VACV Venus inh: qHTS for Stage-Specific Inhibitors of Vaccinia Orthopoxvirus: Venus Reporter Primary qHTS | Vaccinia virus Venus reporter expression, fluorescence | Potency, µM (highest dose often 36.5 µM), actives largely listed as inhibitors | 330,000 tested, 0.46% active | AID 720580, 2013; calls by dose curve; tested in A549 cells; further: nearly all actives have a fitted effect of over 30% in size
Hits are given with their value; – = inactive; ? = inconclusive; · = no result shown; ! = not confirmed by another sample; [ ] = dose if it differs, or a comment. Unless noted, the call rests on the fitted dose curve; in most records, active means well fitted curve in the direction sought with a large enough effect; inconclusive means small, poorly fitted or top-dose-only effect, or another doubt; inactive means no such curve, though single readings can be large; an effect the other way counts as inactive or inconclusive.

SMILES	Vaccinia mCherry	FMDV antiviral	HCMV inh	Sm TGR inh	HCV inhibitor	VACV Venus inh
CCc1nn(CC(=O)NCCN2CCN(C)CC2)c(=O)c2cc3occc3n12	·	–	-104	–	–	?
CN(CC(=O)Nc1ccccc1Cl)C(=O)COC(=O)c1nc(Cl)c(Cl)c(Cl)c1Cl	·	?	–	18µM	?	·
CCCN1CNc2c(c(=O)[nH]c(=S)n2CCc2c(Cl)cccc2Cl)C1	–	·	·	·	·	–
CNc1ccccc1C(C)(C)c1cc(-c2ccc(F)cc2)no1	?	?	-85	–	4µM	–
CCOC(=O)c1c(NC(=O)c2ccccc2)sc2c1CCc1ccccc1-2	–	–	–	–	–	–
COc1ccc(Cn2nnnc2CN2CCC(O)(c3ccccc3F)CC2)cc1	–	–	–	–	–	–
CC(C)(C)OC(=O)[C@H](Cc1ccccc1)NC(=O)c1nc[nH]c1C(=O)N[C@@H](Cc1ccccc1)C(=O)OC(C)(C)C	?	?	-68	–	?	?
CC(C)(C)c1csc(NC(=O)CCS(=O)(=O)c2ccc(F)cc2)n1	7.1µM	?	–	·	·	7.9µM
Cc1nn(C)c(C)c1CN(C)S(=O)(=O)c1ccc(F)cc1	–	–	–	–	?	–
Nc1ccccc1-n1cccc1	–	–	–	–	–	–
COC(=O)[C@]12CCCCC=C1N(CCc1ccc(OC)c(OC)c1)C(=O)[C@H](CC(=O)N1CCC(c3ccccc3)CC1)C2	–	–	–	·	·	?
COc1ccccc1-c1nnc(SCC(=O)NCc2cccs2)n1N	–	–	–	–	–	–
CCOC(=O)c1nnc(-c2cccs2)nc1Oc1ccc(Cl)cc1	–	28µM	–	–	–	–
C=CCn1cc(/C=N/Nc2nc3ccccc3[nH]2)c2ccccc21	–	–	–	–	?	?
CCC(=O)N1CCc2cc(S(=O)(=O)CCC(=O)N3CCN(c4ccc(Cl)cc4)CC3)ccc21	–[7.34 µM]	?	-77!	–	10µM	–[7.34 µM]
COc1cccc(CNC(=O)CCS(=O)(=O)Cc2ccc(C)cc2)c1	–	–	–	–	–	?
CCOC(=O)c1ccc(NC(=S)N(CCN(C)C)Cc2cccs2)cc1	?	–	-61.2	–	–	–
O=C(COC(=O)c1ccc(Cl)c(Cl)c1)Nc1cccnc1Cl	–	–	–	–	–	–
O=C1NC2=C(C(=O)CCC2)C(c2ccccc2)N1 (centres undefined)	–	–	–	–	–	–
C=CCCCN(Cc1ccccc1)S(=O)(=O)c1ccccc1Br	–	–	–	–	–	–
COc1ccccc1-c1nnc(C2CCN(C(=O)c3cccc(C)c3)CC2)o1	–	–	-65	–	·	–
CS(=O)(=O)c1ccc(C(=O)OCC(=O)NC23CC4CC(CC(C4)C2)C3)cc1[N+](=O)[O-]	?	35.5µM	–	2.82µM	?	?
Cc1nc(CC(=O)N2CCC(n3c(C4CCC4)nc4cccnc43)CC2)cs1	–	–	·	·	·	–
Cc1ccc2cccc(OCC(=O)Nc3cccc(S(=O)(=O)N4CCCC4)c3)c2n1	–	39.8µM	–	–	5.62µM	–
COc1ccc(CC(=O)Nc2sc3c(c2C(=O)Nc2c(C)cccc2C)CCCCC3)cc1	?	–	-70	–	·	?
SMILES	Vaccinia mCherry	FMDV antiviral	HCMV inh	Sm TGR inh	HCV inhibitor	VACV Venus inh
O=[N+]([O-])c1cc([N+](=O)[O-])c2nonc2c1Nc1ccccc1O	·	–	?	50.1µM	–	·
CN(C)c1ccc(C(=O)Nc2nnc(-c3ccc(Cl)cc3)o2)cc1	–	–	–	–	–	–
CCCc1[nH]nc2c1C(c1cc(OC)cc(OC)c1)C(C#N)=C(N)O2 (centres undefined)	·	–	–	25.1µM	–	·
CCOc1ccc(-c2cn(-c3ccccc3OC)c(=S)[nH]2)cc1	–	–	-80	–	?	–
O=S(=O)(N1CCCCC1)N1CCN(S(=O)(=O)N2CCCCC2)CC1	·	–	–	–	–	–
COc1ccc(NC(=O)c2cc3c(-c4ccc(OC)c(OC)c4)nn(C)c3s2)cc1OC	·	–	-96.6	–	?	·
Oc1ccc2ccccc2c1CN1CC=C(c2ccccc2)CC1	–	–	–	22µM	–	–
COc1ccc(Nc2nc3ccccc3n3cnnc23)cc1	–	–	–	–	20µM	–
COC(=O)[C@H](Cc1ccccc1)NC(=O)CC[C@H]1O[C@@H](n2ccc(=O)[nH]c2=O)[C@H](O)[C@@H]1O	–	–	–	·	·	–
O=C(COc1ccccc1)Nc1nc(-c2cccs2)cs1	·	–	–	–	–	–
O=C(CCC1N=C2c3ccccc3N=C(SCC(=O)Nc3ccc(F)cc3)N2C1=O)NCc1cccs1 (centres undefined)	–	?	-80.3	–	·	–
CCc1nc2cc(C(=O)NC3CCOC(C)(C)C3)cc(NC(=O)c3ccccc3OC)c2n1C (centres undefined)	–	–	·	·	·	–
O=C(Nc1cccc(C(=O)O)c1)/C(=C\c1ccccc1)NC(=O)c1ccccc1	–	–	?	–	–	–
CN(C)c1ccc(N2C(=O)CSC2=S)cc1	–	–	?	–	–	–
COc1ccc(CCNC(=O)/C(C#N)=C/c2cccc(OCc3ccccc3)c2)cc1OC	–	28µM	–	–	?	–
CC(C)N1C/C(=C/c2ccsc2)C(=O)/C(=C/c2ccsc2)C1	–	16µM	-85	–	?	–
c1cc2c3c(cccc3c1)NC1(CCC3(CC1)Nc1cccc4cccc(c14)N3)N2	?	?	?	?	?	10µM
Nc1ccccc1C(=O)c1ccccc1	–	–	–	–	?	–
O=C(O)C1CCCCN1c1ccccc1[N+](=O)[O-] (centres undefined)	–	–	–	·	·	–
O=C(C(=NNc1ccccc1)c1ccccc1)c1ccccc1	–	–	–	·	?	–
COc1cccc(/C=N/Nc2nc3ccccc3n3cnnc23)c1O	4.47µM	–	-102.9	–	?	?
CCCC(=O)c1ccc(CP(=O)(OCC)OCC)o1	·	–	–	13µM	–	·
CCN(CC)c1ncnc2c1[nH]c1ccccc12	·	?	?	–	11µM	?
Cc1ccc(CSCC(=O)NCCc2ccccc2)cc1	–	–	-100.3	–	–	–
O=C(Nc1nnc(C2=COCCO2)o1)c1ccc([N+](=O)[O-])cc1	–	–	-98	–	–	–
Cc1c(O)ccc2c1OC(C)(C)CC2	–	·	·	·	·	–
CCOC(=O)c1cccc(NC(=O)C2CCCN(S(=O)(=O)c3c(C)n[nH]c3C)C2)c1 (centres undefined)	?	?	–	–	–	–
O=C(/C=C/c1ccccc1)Nc1cccc(C(=O)N2CCCCC2)c1	–	–	–	·	?	–
CC(C)C(=O)Nc1cccc(NC(=O)c2cccc(F)c2)c1	–	–	–	–	–	–
